Laboratory results reported in PubChem BioAssay (NCI).
Several values for one entry are separate records, joined by “and”; a condition that tells them apart may be missing. Equal entries are not always repeated. The panel holds about 83,000 compounds, 20% with a hit somewhere; the sample as a whole holds those more often.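 In brief: 96-well plates, 48 h treatment, single concentration, percent growth endpoint.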 Activity calls are given as the source filed them. The calls were made as follows: active = growth percent below 10; inactive = the rest.

Columns and labels:
Assay in all cases: NCI-60 one-dose screen, 48 h (100 = growth as untreated, 0 = no growth, -100 = all killed)
Conditions in all cases: 10 µM unless noted
HCT-15 colon = system: HCT-15 colon
HT29 colon = system: HT29 colon
SNB-75 CNS = system: SNB-75 CNS
SNB-19 CNS = system: SNB-19 CNS
U251 CNS = system: U251 CNS
PC-3 prostate = system: PC-3 prostate
SK-MEL-5 melanoma = system: SK-MEL-5 melanoma
UACC-62 melanoma = system: UACC-62 melanoma
LOX IMVI melanoma = system: LOX IMVI melanoma
SK-MEL-28 melanoma = system: SK-MEL-28 melanoma
SK-MEL-2 melanoma = system: SK-MEL-2 melanoma
EKVX NSCLC = system: EKVX NSCLC
UO-31 renal = system: UO-31 renal
TK-10 renal = system: TK-10 renal
ACHN renal = system: ACHN renal
CAKI-1 renal = system: CAKI-1 renal
A498 renal = system: A498 renal
CCRF-CEM leukemia = system: CCRF-CEM leukemia
MOLT-4 leukemia = system: MOLT-4 leukemia
SN12C renal = system: SN12C renal

Compound	growth (HCT-15 colon)	growth (HT29 colon)	growth (SNB-75 CNS)	growth (SNB-19 CNS)	growth (U251 CNS)	growth (PC-3 prostate)	growth (SK-MEL-5 melanoma)	growth (UACC-62 melanoma)	growth (LOX IMVI melanoma)	growth (SK-MEL-28 melanoma)	growth (SK-MEL-2 melanoma)	growth (EKVX NSCLC)	growth (UO-31 renal)	growth (TK-10 renal)	growth (ACHN renal)	growth (CAKI-1 renal)	growth (A498 renal)	growth (CCRF-CEM leukemia)	growth (MOLT-4 leukemia)	growth (SN12C renal)
CN(C)CCC(=O)c1ccc(Cl)cc1	111% (inactive) and 116% (inactive)	106% (inactive) and 100% (inactive)	78.6% (inactive) and 114% (inactive)	95% (inactive) and 109% (inactive)	113% (inactive) and 111% (inactive)	92.5% (inactive) and 103% (inactive)	103% (inactive) and 112% (inactive)	98.5% (inactive) and 101% (inactive)	113% (inactive) and 92.2% (inactive)	107% (inactive) and 115% (inactive)	115% (inactive) and 118% (inactive)	115% (inactive) and 124% (inactive)	87.3% (inactive) and 95.4% (inactive)	105% (inactive) and 119% (inactive)	114% (inactive) and 105% (inactive)	102% (inactive) and 106% (inactive)	121% (inactive) and 114% (inactive)	93.2% (inactive) and 73.9% (inactive)	94.7% (inactive) and 93.5% (inactive)	–
COc1cc(Nc2nc3ccccc3nc2NS(=O)(=O)c2ccc(NC(=O)c3ccc(C)c(OC)c3)cc2)cc(OC)c1	60.3% (inactive) and 13.4% (inactive)	53.7% (inactive) and 5.41% (active)	32% (inactive) and -34.7% (active)	68.2% (inactive) and 39.1% (inactive)	55.4% (inactive) and 21.5% (inactive)	21.5% (inactive) and 11.1% (inactive)	85.3% (inactive) and -25.7% (active)	56.4% (inactive) and -32.5% (active)	52.7% (inactive) and 2.52% (active)	63.8% (inactive) and -17.5% (active)	–	40.1% (inactive) and 8.65% (active)	12.2% (inactive) and -20% (active)	54.1% (inactive) and -35.5% (active)	53.1% (inactive) and 1.39% (active)	62.2% (inactive) and -11.6% (active)	18.9% (inactive) and -44.3% (active)	20% (inactive)	37.5% (inactive) and 7.47% (active)	49.1% (inactive) and 14.8% (inactive)
COc1cc2nc(N3CCC[C@@H](NC(=O)C4COc5ccccc5O4)C3)nc(N)c2cc1OC (some centres undefined)	101% (inactive) and 97.1% (inactive)	109% (inactive) and 97.7% (inactive)	83.3% (inactive) and 90.3% (inactive)	107% (inactive) and 102% (inactive)	93.3% (inactive) and 84.2% (inactive)	92.9% (inactive) and 94.2% (inactive)	99.5% (inactive) and 96.7% (inactive)	103% (inactive) and 104% (inactive)	100% (inactive) and 94.7% (inactive)	102% (inactive) and 98.7% (inactive)	–	–	85.7% (inactive) and 65.2% (inactive)	98.6% (inactive) and 89.7% (inactive)	103% (inactive) and 96.4% (inactive)	92% (inactive) and 89.6% (inactive)	99.4% (inactive) and 83.5% (inactive)	96.2% (inactive) and 103% (inactive)	88% (inactive) and 94.3% (inactive)	104% (inactive) and 103% (inactive)
O=C(O)CN(CCN(CC(=O)O)CC(=O)O)CCN(CC(=O)O)CC(=O)O	9.67% (active) and 99.9% (inactive) and 107% (inactive)	2.39% (active) and 108% (inactive) and 94.8% (inactive)	9.81% (active) and 87.3% (inactive) and 85.8% (inactive)	27.6% (inactive) and 101% (inactive) and 98.6% (inactive)	4.18% (active) and 106% (inactive) and 94.1% (inactive)	9.35% (active) and 92.8% (inactive) and 93.5% (inactive)	3.74% (active) and 103% (inactive) and 106% (inactive)	8.73% (active) and 95.6% (inactive) and 101% (inactive)	-31.4% (active) and 101% (inactive) and 106% (inactive)	24% (inactive) and 105% (inactive) and 99.4% (inactive)	–	-24.9% (active) and 105% (inactive) and 111% (inactive)	-3.87% (active) and 77.1% (inactive) and 99.1% (inactive)	-24.1% (active) and 110% (inactive) and 94% (inactive)	–	-7.19% (active) and 87% (inactive)	12.7% (inactive)	5.22% (active) and 97.7% (inactive) and 102% (inactive)	-17.3% (active) and 113% (inactive) and 96% (inactive)	–
NC(=O)c1ccccc1OCC(O)CO (centres undefined)	98.1% (inactive)	105% (inactive)	84.5% (inactive)	102% (inactive)	99.5% (inactive)	103% (inactive)	101% (inactive)	98.5% (inactive)	104% (inactive)	105% (inactive)	103% (inactive)	–	99.7% (inactive)	110% (inactive)	–	97.5% (inactive)	94.6% (inactive)	93.6% (inactive)	108% (inactive)	101% (inactive)
O=C(O)CSCc1nc2ccccc2[nH]1	112% (inactive)	103% (inactive)	88.7% (inactive)	97.4% (inactive)	109% (inactive)	95.5% (inactive)	108% (inactive)	93.9% (inactive)	–	105% (inactive)	–	117% (inactive)	93.3% (inactive)	121% (inactive)	99.8% (inactive)	107% (inactive)	97% (inactive)	93.7% (inactive)	99.5% (inactive)	93.1% (inactive)
CCOc1ccc2c(S(=O)(=O)O)cccc2c1[N+](=O)[O-]	103% (inactive) and 108% (inactive)	105% (inactive) and 117% (inactive)	85.7% (inactive) and 93.8% (inactive)	108% (inactive) and 112% (inactive)	101% (inactive) and 99.9% (inactive)	93.4% (inactive) and 87.4% (inactive)	108% (inactive)	101% (inactive) and 110% (inactive)	105% (inactive) and 102% (inactive)	113% (inactive) and 118% (inactive)	–	99.2% (inactive) and 88.5% (inactive)	71.5% (inactive) and 79.1% (inactive)	104% (inactive) and 126% (inactive)	103% (inactive) and 105% (inactive)	87% (inactive) and 96.1% (inactive)	95% (inactive) and 116% (inactive)	90.6% (inactive) and 107% (inactive)	86.8% (inactive) and 96.4% (inactive)	–
C=C1C(=O)O[C@H]2[C@H]1CC/C(COC(=O)NC1CCC(O)CC1)=C\CC[C@@]1(C)O[C@@H]21 (some centres undefined)	92.2% (inactive) and 85.3% (inactive)	60% (inactive) and 43.7% (inactive)	71% (inactive) and 71.7% (inactive)	100% (inactive) and 99.5% (inactive)	91.8% (inactive) and 88.3% (inactive)	95.5% (inactive) and 90.6% (inactive)	–	–	90.3% (inactive) and 86.9% (inactive)	–	91.2% (inactive) and 86.1% (inactive)	72.8% (inactive) and 67.5% (inactive)	78.9% (inactive) and 70.1% (inactive)	75.2% (inactive) and 71.5% (inactive)	–	70.3% (inactive) and 64% (inactive)	105% (inactive) and 101% (inactive)	16.1% (inactive) and 12.7% (inactive)	69.5% (inactive) and 63.2% (inactive)	–
COc1cc(C(=O)c2ccc3c(c2)OCO3)cc(OC)c1OC	15.6% (inactive) and 27.4% (inactive)	5.54% (active) and -1.28% (active)	0.967% (active) and -9.36% (active)	35.9% (inactive) and 43.1% (inactive)	24.1% (inactive) and 16.2% (inactive)	29.3% (inactive)	18.3% (inactive) and 8.01% (active)	42.4% (inactive) and 22.9% (inactive)	24% (inactive) and 44% (inactive)	46.7% (inactive) and 43.2% (inactive)	–	55.7% (inactive) and 61.5% (inactive)	16.2% (inactive) and 37.6% (inactive)	31.7% (inactive) and 27.3% (inactive)	39.4% (inactive) and 48.1% (inactive)	4.39% (active) and 24.7% (inactive)	6.18% (active)	19.5% (inactive)	40.7% (inactive) and 42.7% (inactive)	47.1% (inactive) and 39.5% (inactive)
O=C1C2=C(C(=O)c3ccccc31)C(O)(S(=O)(=O)O)C(O)(S(=O)(=O)O)C1N=CC=CC21 (centres undefined)	32.3% (inactive) and 38.7% (inactive)	46.6% (inactive) and 21.4% (inactive)	61.1% (inactive) and 35.1% (inactive)	43.8% (inactive) and 48.5% (inactive)	30.3% (inactive) and 18.7% (inactive)	31.8% (inactive) and 30.2% (inactive)	26.6% (inactive) and 29.7% (inactive)	51.3% (inactive) and 45.6% (inactive)	36.7% (inactive) and 24.7% (inactive)	89.2% (inactive) and 73% (inactive)	–	36.4% (inactive) and 30.5% (inactive)	42.2% (inactive) and -0.599% (active)	71.8% (inactive) and 68.1% (inactive)	–	21.9% (inactive) and 15.8% (inactive)	82.1% (inactive) and 33.9% (inactive)	25.1% (inactive) and 41.9% (inactive)	25.6% (inactive) and 48.2% (inactive)	34.5% (inactive) and 39.1% (inactive)
